Hit rate of the full screen: of about 5,500 compounds, about 2,000 (36%) were called active. Inconclusive results (about 18%) are left out. No stated cut-off is given here; in the data, active means normalized growth mostly below about 0.91 (no sharp cut-off); inconclusive means no clear call, values can overlap the other calls; inactive means mostly above about 0.92. The list shows a part of the results.
Assay: chemical genetic growth profiling, strain panel (AID 1159580);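 further: tested at 20 µM; growth read once vehicle control cultures reached saturation at 30 °C; 1 = growth at the plate median or of vehicle wells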
Details: growth OD

Measured: normalized growth

CC(=O)Oc1ccc2c(c1)CCC1C2CC[C@]2(C)C(=O)CCC12 (stereo not given in full)
inactive: S. cerevisiae deletion strains, locus YJR043C, strain POL32, stronger effect = lower value 0.982 | S. cerevisiae deletion strains, locus YJR066W, strain TOR1, stronger effect = lower value 0.895 | S. cerevisiae deletion strains, locus YKL009W, strain mrt4, stronger effect = lower value 0.972 | S. cerevisiae deletion strains, locus YKL068W, stronger effect = lower value 1.02 | S. cerevisiae deletion strains, locus YKL085W, strain MDH1 (second series), stronger effect = lower value 1 | S. cerevisiae deletion strains, locus YKL085W, strain MDH1, stronger effect = lower value 1 | S. cerevisiae deletion strains, locus YKL160W, strain elf1, stronger effect = lower value 0.986 | S. cerevisiae deletion strains, locus YKL190W, strain CNB1, stronger effect = lower value 1 | S. cerevisiae deletion strains, locus YKR001C, strain vps1, stronger effect = lower value 1.01 | S. cerevisiae deletion strains, locus YKR026C, strain gcn3, stronger effect = lower value 0.984 | S. cerevisiae deletion strains, locus YKR091W, strain srl3, stronger effect = lower value 0.985 | S. cerevisiae deletion strains, locus YLL001W, strain dnm1, stronger effect = lower value 0.964 | S. cerevisiae deletion strains, locus YLL026W, stronger effect = lower value 0.988 | S. cerevisiae deletion strains, locus YLL041C, strain sdh2, stronger effect = lower value 0.983 | S. cerevisiae deletion strains, locus YLR027C, strain aat2, stronger effect = lower value 0.983 | S. cerevisiae deletion strains, locus YLR039C, strain RIC1, stronger effect = lower value 0.725 | S. cerevisiae deletion strains, locus YLR058C, strain SHM2, stronger effect = lower value 0.987 | S. cerevisiae deletion strains, locus YLR102C, strain apc9, stronger effect = lower value 1.02 | S. cerevisiae deletion strains, locus YLR113W, strain HOG1, stronger effect = lower value 0.991 | S. cerevisiae deletion strains, locus YLR221C, strain rsa3, stronger effect = lower value 0.991 | S. cerevisiae deletion strains, locus YLR258W, strain gsy2, stronger effect = lower value 0.985 | S. cerevisiae deletion strains, locus YLR262C, strain YPT6, stronger effect = lower value 0.623 | S. cerevisiae deletion strains, locus YLR268W, strain sec22, stronger effect = lower value 1.01 | S. cerevisiae deletion strains, locus YLR320W, strain mms22, stronger effect = lower value 0.983 | S. cerevisiae deletion strains, locus YLR330W, strain CHS5, stronger effect = lower value 1 | S. cerevisiae deletion strains, locus YLR342W, strain FKS1 (second series), stronger effect = lower value 0.959 | S. cerevisiae deletion strains, locus YLR342W, strain FKS1, stronger effect = lower value 0.965 | S. cerevisiae deletion strains, locus YLR357W, strain rsc2, stronger effect = lower value 0.981 | S. cerevisiae deletion strains, locus YLR370C, strain arc18, stronger effect = lower value 0.975 | S. cerevisiae deletion strains, locus YLR371W, strain rom2, stronger effect = lower value 1.02 | S. cerevisiae deletion strains, locus YLR384C, strain iki3, stronger effect = lower value 0.961 | S. cerevisiae deletion strains, locus YLR418C, strain cdc73, stronger effect = lower value 0.966 | S. cerevisiae deletion strains, locus YML016C, strain PPZ1, stronger effect = lower value 1 | S. cerevisiae deletion strains, locus YML032C, strain rad52, stronger effect = lower value 0.997 | S. cerevisiae deletion strains, locus YML120C, strain ndi1, stronger effect = lower value 0.986 | S. cerevisiae deletion strains, locus YML124C, strain tub3, stronger effect = lower value 1.02 | S. cerevisiae deletion strains, locus YMR058W, strain fet3, stronger effect = lower value 0.96 | S. cerevisiae deletion strains, locus YMR078C, strain ctf18, stronger effect = lower value 0.999 | S. cerevisiae deletion strains, locus YMR125W, strain sto1, stronger effect = lower value 0.992 | S. cerevisiae deletion strains, locus YMR129W, stronger effect = lower value 0.987 | S. cerevisiae deletion strains, locus YMR205C, strain PFK2, stronger effect = lower value 0.947 | S. cerevisiae deletion strains, locus YMR223W, strain ubp8, stronger effect = lower value 0.996 | S. cerevisiae deletion strains, locus YMR231W, strain pep5, stronger effect = lower value 0.964 | S. cerevisiae deletion strains, locus YMR307W, strain GAS1, stronger effect = lower value 1.07 | S. cerevisiae deletion strains, locus YNL067W, strain RPL9B, stronger effect = lower value 0.956 | S. cerevisiae deletion strains, locus YNL071W, strain lat1, stronger effect = lower value 0.994 | S. cerevisiae deletion strains, locus YNL128W, strain TEP1, stronger effect = lower value 1.02 | S. cerevisiae deletion strains, locus YNL183C, strain NPR1, stronger effect = lower value 0.894 | S. cerevisiae deletion strains, locus YNL209W, strain ssb2, stronger effect = lower value 0.982 | S. cerevisiae deletion strains, locus YNL233W, strain BNI4, stronger effect = lower value 0.949 | S. cerevisiae deletion strains, locus YNL248C, strain rpa49, stronger effect = lower value 1 | S. cerevisiae deletion strains, locus YNL250W, strain rad50, stronger effect = lower value 1.01 | S. cerevisiae deletion strains, locus YNL271C, strain bni1, stronger effect = lower value 1.02 | S. cerevisiae deletion strains, locus YNL298W, strain CLA4, stronger effect = lower value 0.962 | S. cerevisiae deletion strains, locus YNL307C, strain MCK1, stronger effect = lower value 1.01 | S. cerevisiae deletion strains, locus YNL322C, strain KRE1 (second series), stronger effect = lower value 0.967 | S. cerevisiae deletion strains, locus YNL322C, strain KRE1, stronger effect = lower value 1 | S. cerevisiae deletion strains, locus YNR049C, strain mso1, stronger effect = lower value 0.992 | S. cerevisiae deletion strains, locus YNR052C, strain pop2, stronger effect = lower value 0.996 | S. cerevisiae deletion strains, locus YOL006C, strain TOP1, stronger effect = lower value 0.719 | S. cerevisiae deletion strains, locus YOL012C, strain htz1 1.64 | S. cerevisiae deletion strains, locus YOL147C, strain pex11, stronger effect = lower value 1.01 | S. cerevisiae deletion strains, locus YOR001W, strain rrp6, stronger effect = lower value 0.972 | S. cerevisiae deletion strains, locus YOR061W, strain CKA2, stronger effect = lower value 1 | S. cerevisiae deletion strains, locus YOR069W, strain VPS5, stronger effect = lower value 1.01 | S. cerevisiae deletion strains, locus YOR070C, strain gyp1, stronger effect = lower value 0.988 | S. cerevisiae deletion strains, locus YOR080W, strain dia2, stronger effect = lower value 0.983 | S. cerevisiae deletion strains, locus YOR083W, strain WHI5, stronger effect = lower value 0.976 | S. cerevisiae deletion strains, locus YOR106W, strain vam3, stronger effect = lower value 0.968 | S. cerevisiae deletion strains, locus YOR136W, strain idh2, stronger effect = lower value 1.01 | S. cerevisiae deletion strains, locus YOR144C, strain elg1, stronger effect = lower value 1.01 | S. cerevisiae deletion strains, locus YOR231W, strain MKK1, stronger effect = lower value 0.928 | S. cerevisiae deletion strains, locus YOR265W, strain rbl2, stronger effect = lower value 0.989 | S. cerevisiae deletion strains, locus YOR270C, strain vph1, stronger effect = lower value 0.975 | S. cerevisiae deletion strains, locus YOR290C, strain snf2, stronger effect = lower value 0.998 | S. cerevisiae deletion strains, locus YOR316C, strain cot1, stronger effect = lower value 1.03 | S. cerevisiae deletion strains, locus YPL051W, strain arl3, stronger effect = lower value 0.979 | S. cerevisiae deletion strains, locus YPL078C, strain atp4, stronger effect = lower value 0.959 | S. cerevisiae deletion strains, locus YPL106C, strain sse1, stronger effect = lower value 1.02 | S. cerevisiae deletion strains, locus YPL240C, strain hsp82, stronger effect = lower value 0.969 | S. cerevisiae deletion strains, locus YPL241C, strain CIN2, stronger effect = lower value 1.01 | S. cerevisiae deletion strains, locus YPL256C, strain CLN2, stronger effect = lower value 0.945 | S. cerevisiae deletion strains, locus YPR119W, strain clb2, stronger effect = lower value 1.01 | S. cerevisiae deletion strains, locus YPR141C, strain kar3, stronger effect = lower value 1.02 | S. cerevisiae deletion strains, locus YPR163C, strain tif3, stronger effect = lower value 1.03 | S. cerevisiae deletion strains, locus YPR167C, strain met16, stronger effect = lower value 1.02 | S. cerevisiae deletion strains, strain wtn01, stronger effect = lower value 0.997 | S. cerevisiae strains, strain wild type, stronger effect = lower value 0.993
active: S. cerevisiae deletion strains, locus YLR262C, strain YPT6 (second series), stronger effect = lower value 0.689 | S. cerevisiae deletion strains, locus YOR184W, strain ser1, stronger effect = lower value 0.86
